PubChem BioAssay (EPA / NIEHS)
Active and inactive are the calls of the source. The calls were made as follows: active = hit-call score of the fitted dose curve at least 0.9, where 1 is the maximum; inactive = score below 0.9.

Assay: ATG_AP_1_CIS: Attagene CIS-FACTORIAL HepG2 Assay for human Activator Protein 1 (AP-1) (AID 2282931)
Conditions: HepG2 Attagene cis-factorial AP-1 reporter mRNA; actives raise or lower the signal
Protocol: ATG_CIS is a cell-based, multiplexed-readout assay that uses HepG2, a human liver cell line, with measurements taken at 24 hours after chemical dosing in a 24-well plate.ATG_AP_1_CIS is one of 52 assay component(s) measured or calculated from the ATG_CIS assay. It is designed to make measurements of mRNA induction, a form of inducible reporter, as detected with fluorescence intensity signals by Reverse transcription polymerase chain reaction (RT-PCR) and Capillary electrophoresis technology.Data from the assay component ATG_AP_1_CIS was analyzed into 1 assay endpoint. This assay endpoint, ATG_AP_1_CIS, was analyzed with bidirectional fitting relative to DMSO as the negative control and baseline of activity. Using a type of inducible reporter, measures of mRNA for gain or loss-of-signal activity can be used to understand the reporter gene at the transcription factor-level as they relate to the gene FOS and JUN. Furthermore, this assay endpoint can be referred to as a primary readout, because this assay has produced multiple assay endpoints where this one serves a reporter gene function. To generalize the intended target to other relatable targets, this assay endpoint is annotated to the dna binding intended target family, where the subfamily is basic leucine zipper.
Human liver HepG2 cells are transiently transfected with multiple reporter transcription units (MRTUs) in 6-well plates using FuGene 6 reagent (Roche; 3 ml FuGene/1 mg DNA). The MRTU constructs are regulated by a cis-regulating element (promoter). […] A major difference between the CIS and TRANS system is that in CIS activities of endogenous TFs are measured, whereas the TRANS assay evaluates changes in activities of exogenous, chimeric NR-Gal4 proteins. […] At the end of 24 hour incubation, total RNA was isolated using TriZol reagent (Invitrogen). The isolated RNA is then reverse-transcribed using oligo(dT) primer and Mo-MLV reverse transcriptase (Invitrogen) with DNAse I (Ambion) treatment for 30 min. The one-tenth of the produced cDNA was amplified by PCR using Taq DNA polymerase (Invitrogen) and two reporter sequence-specific primers. The PCR products were fluorescently labeled by primer extension with 6-arboxyfluorescein (6-FAM) 5'-labeled reporter sequence-specific primer (2 min at 95 C, 20 s at 68 C and 10 min at 72 C) and these products were digested with 5U of HpaI (New England Biolabs) for 2h at 37 C. The fragments were purified using Qiaquick PCR columns (Qiagen), analyzed on an ABI 3130xL genetic analyzer (Applied Biosystems) with peak positions identified by using a set of X-rhodamine (ROX)-labeled MapMarker1000 molecular weight standards (BioVentures). The raw capillary electrophoresis data was processed using Attagraph software (Attagene).

Structure (SMILES) | outcome | AC50
O=C(O)COc1ccc(Cl)cc1 | inactive | 
OCC(c1ccc(Cl)cc1)c1ccc(Cl)cc1 |  | 51.6 µM (active)
c1cc[c]([Sb]([c]2ccccc2)[c]2ccccc2)cc1 |  | 68.5 µM (active)
O=C(N[C@H]1CN2CCC1CC2)c1ccc2c(c1)OCCO2 | inactive | 
O=c1[nH]c2ccccc2n1C1CCN(CCCC(c2ccc(F)cc2)c2ccc(F)cc2)CC1 | inactive | 
Cc1c([N+](=O)[O-])c(C)c([N+](=O)[O-])c(C(C)(C)C)c1[N+](=O)[O-] | inactive | 
C[C@H]1C(=O)O[C@@H]2CCN3CC=C(COC(=O)[C@](C)(O)[C@]1(C)O)[C@H]23 | inactive | 
O=C(NC(=O)c1c(F)cccc1F)Nc1cc(Cl)c(OC(F)(F)C(F)C(F)(F)F)cc1Cl (stereo not given) |  | 100 µM (active)
O=C(Cc1ccccc1)OCCc1ccccc1 | inactive | 
C=CC(Cl)CCl (stereo not given) | inactive | 
OC(Cc1ccccc1Cl)(Cn1[nH]cnc1=S)C1(Cl)CC1 (stereo not given) |  | 53 µM (active)
O=C(Cl)OCCOCCOC(=O)Cl | inactive | 
Cc1cccc(N=Nc2ccc(N(C)C)cc2)c1 | inactive | 
CC(c1ccccc1)(c1ccc(O)cc1)c1ccc(O)cc1 |  | 7.98 µM (active)
O=[N+]([O-])c1c2ccccc2cc2ccccc12 | inactive | 
CC(=O)C(F)(F)C(F)(F)F | inactive | 
FC(F)OCC(F)(F)C(F)(F)F | inactive | 
ClCCN1CCOCC1 | inactive | 
COCC(=O)N(c1c(C)cccc1C)[C@H](C)C(=O)OC | inactive | 
CCOP(=O)(OCC)OC(=CCl)c1ccc(Cl)cc1Cl | inactive | 

Structure (SMILES) | outcome | AC50
CCC[N+](CCC)(CCC)CCC | inactive | 
C=CCc1ccccc1O | inactive | 
C=CCOC(N)=O | inactive | 
O=S(=O)(F)C(F)(F)C(F)(F)C(F)(F)C(F)(F)F | inactive | 
CCOC(=O)c1ccccc1S(=O)(=O)NC(=O)Nc1nc(Cl)cc(OC)n1 | inactive | 
O=C1C=CC(=O)c2ccccc21 | inactive | 
OC[P+](CO)(CO)CO | inactive | 
NC(=O)CCl | inactive | 
O=C(Nc1ccc(Br)cc1)c1cc(Br)cc(Br)c1O | inactive | 
CCCCS(=O)(=O)Cl | inactive | 
C1CN2CCN1CC2 | inactive | 
CC(C)(c1ccccc1)c1cc(-n2nc3ccccc3n2)c(O)c(C(C)(C)c2ccccc2)c1 | inactive | 
Clc1ccc(C(Cl)(Cl)Cl)cn1 | inactive | 
CCOC(=O)Cc1ccccc1 | inactive | 
CNC(=O)N(C)c1nc2ccccc2s1 | inactive | 
[F][Sn]([c]1ccccc1)([c]1ccccc1)[c]1ccccc1 | inactive | 
c1ccc(-c2cccc(-c3ccccc3)c2)cc1 | inactive | 
CCCCC(CC)COC(=O)Cl (stereo not given) | inactive | 
c1ccc2c(c1)Oc1ccccc1O2 | inactive | 
C[C@]12CC[C@@H](O)C[C@@H]1CC[C@@H]1[C@@H]2CC[C@]2(C)C(=O)CC[C@@H]12 | inactive | 
